Source: PubChem BioAssay AID2401 (Southern Research Specialized Biocontainment Screening …, 2010)
The whole screen tested about 2,200 compounds, of which about 530 (24%) were called active. The list is a sample of the results. Potency and affinity values are given separately. Values without a mark were called inactive.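 How the source made its calls: active means inhibition above a set limit at one or more concentrations of the dose series; inactive means inhibition under that limit at every dose.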

Experiment: nmpC-GFP reporter counter-screen in S. Typhimurium, dose response, counter-screen for PhoP regulon inhibitor project, Salmonella Typhimurium, GFP fluorescence (AID 2401);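 further: S. typhimurium with Mg-insensitive nmpC-GFP reporter grown at 10 µM Mg2+; drop in reporter fluorescence reflects general culture growth inhibition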
Conditions: 4 h; series mostly up to 150 µM; inhibition: at the top concentration

Structure (SMILES) | inhibition [%]
CCSc1nc(C2CC2)cc(-c2cccs2)c1C#N | -18.4
CNc1nc(Sc2ccccc2)cc(C(F)(F)F)n1 | -12.6
Cc1cc(C)c2nc(NNC(=O)c3ccc(S(=O)(=O)N4CCCCC4)cc3)sc2c1 | 21.1
O=S(=O)(Cc1ccccc1Cl)N1CCN(Cc2ccc3c(c2)OCO3)CC1 | -19.7
COc1ccccc1CNc1nc2nc(C)c(C)c(=O)n2[nH]1 | -8.36
Brc1cccc(CNCc2cccs2)c1 | 38.1
COc1cc(CNCc2cccs2)cc(Br)c1OC | 2.17
COc1ccc(CCNC(=S)Nc2cccc3ccccc23)cc1 | -16.6
Cc1cccc(Nc2ncccc2C(=O)NCc2cccs2)c1C | -18.4
Cn1c(=O)c(=O)n(C)c2cc(S(=O)(=O)Nc3ccc4c(c3)OCCO4)ccc21 | -14.2
COc1ccc(/C=N/NC(=O)CC(=O)NCc2cccnc2)cc1 | -30.6
CC(=O)Nc1ccc(C(=O)N2CCN(C(=O)c3ccco3)CC2)cc1 | -16.6
COc1ccc(S(=O)(=O)Nc2ccc(F)c(F)c2)cc1Cl | -16.4
OC(COc1ccc2c(c1)CCC2)Cn1cnc2ccccc21 (configuration not stated) | -22.3
O=C(Nc1cccc(Cl)c1)Nc1ccc2c(c1)OCO2 | 22.9
O=S1(=O)CC(O)C(Nc2ccccc2Cl)C1 (configuration not stated) | -5.93
NC(=O)c1ccccc1N=Cc1ccccn1 | -16.6
CCCc1cc(=O)oc2cc(OCC(=O)N3CCc4ccccc43)ccc12 | -31.7
CN1CCCC(OC(=O)c2ccc(Cl)cc2)C1 (configuration not stated) | 4.83
O=C(/C=C\c1ccco1)Nc1nc(-c2ccccc2)cs1 | 8.94
Cc1cc(C)c2c(c1)NC(=O)C2(O)CC(=O)c1cccs1 (configuration not stated) | -27.9
O=C(c1ccc(-c2ccccc2)cc1)c1ccccc1C(=O)N1CCOCC1 | -35.4
COc1ccc(/C=C/C(=O)NC(=S)NNC(=O)c2cnccn2)cc1 | 28.6
N#Cc1c(NC(=O)c2cnccn2)sc2c1CCCC2 | -36.9

Structure (SMILES) | inhibition [%]
CC(=O)C1=C(C)NC(SCSc2ccccc2)=C(C#N)C1c1cccnc1 (configuration not stated) | -11
CC(=O)NC1C(c2nc3ccccc3s2)=C(c2ccccc2)C(=O)N1c1ccc(C)cc1 (configuration not stated) | -5.01
COc1cccc(-c2nc(-c3ccc(Br)o3)no2)c1 | -20.9
CCc1ccc(OCC(=O)Nc2ccc(-c3cc4ccccc4oc3=O)c(OC)c2)cc1 | -8.74
Oc1ccc(/C=N/NC2=NCCCCC2)c(O)c1 | -12.8
CC(=O)Nc1cc(N=Cc2ccc(O)cc2O)c(Cl)cc1Cl | 24.2
Oc1ccc(/C=N/n2cnn(Cc3ccccc3Cl)c2=S)c(O)c1 | -8
O=C(O)CCS(=O)(=O)c1ccc(-c2ccccc2)cc1 | -15.4
O=C(c1ccco1)c1cn(CC(=O)N2CCCc3ccccc32)c2ccccc12 | 17.9
Cc1ccc([N+](=O)[O-])cc1NC(=O)CN(C(=O)c1ccc(Cl)cc1)C1CCCCC1 | 8.04
O=C(/C=C/c1ccccc1)N/C(=C/c1ccccc1)C(=O)N1CCOCC1 | -19.8
COc1cc(OC)cc(C(=O)N[C@H](C(=O)OCC(=O)Nc2ccc(C(N)=O)cc2)C(C)C)c1 | 0.38
O=C(N/N=C/c1ccc(O)cc1O)C(=O)N/N=C/c1ccc(O)cc1O | -9.16
CC1C(=O)NN=C1C(=O)N/N=C\c1ccc(O)cc1O (configuration not stated) | -83.9
O=C(NCCN1CCOCC1)c1ccc2ccccc2c1 | -11.9
CC(CN1CCOCC1)C(=O)c1ccccc1 (configuration not stated) | 7.3
Cc1ccc(-c2n[nH]c(=S)n2/N=C/c2cc3c(cc2[N+](=O)[O-])OCO3)cc1 | -22.4
O=Cc1cccn1Cc1ccccc1[N+](=O)[O-] | 16.3
CCCn1c(/N=C/c2ccc3c(c2)OCO3)nc2ccccc21 | 20.5
C(=N\N1CCN(Cc2ccccc2)CC1)/c1cccnc1 | -23.4
COC(=O)c1sccc1N/N=C(\C)c1ccc(F)c(Cl)c1 | -14.8
Cc1cccc2nc(CSc3nc4ccccc4o3)cn12 | -19.8
Nc1nc(Nc2ccc(Cl)cc2)n[nH]1 | -26.3
Cn1c(SCC(=O)NC(=O)c2cccc([N+](=O)[O-])c2)nnc1-c1ccc(F)cc1 | -35.7

Structure (SMILES) | inhibition [%]
Cc1cc(C)c(NC(=S)NC(=O)c2ccc(-c3ccccc3)cc2)c(C)c1 | -10.1
O=C(NNc1c2ccccc2nc2ccccc12)c1ccccc1O | 17.7
O=C(CSc1nnc(-c2cccnc2)o1)OC1CCCCC1 | -22.3
CCC(C)C(NC(=O)OCc1ccccc1)C(=O)OCN1C(=O)c2ccccc2C1=O (configuration not stated) | 19.2
Cc1cc(C2=NNC(=NC3CC3)SC2)c(C)n1-c1ccccc1 | 11.5
CCn1c(CNC(=O)COc2ccc(C(C)C)cc2)nnc1SCC(=O)Nc1ccccc1 | -16.7
Clc1ccc(CNc2ccc(CNc3ncn[nH]3)cc2)cc1 | -8.26
Cc1cc(C(=O)N2CCN(C/C=C/c3ccccc3)CC2)no1 | -11.5
N#CC1(C#N)COC23CCCCC2C1(C#N)C(=N)O3 (configuration not stated) | 16.8
CCCc1nn(C)c2c1C(c1cccnc1)C(C#N)=C(N)O2 (configuration not stated) | -14.1
CCSc1nnc(NC(=O)Cc2cccc(OC)c2)s1 | -15.3
O=C(COC(=O)c1n[nH]c2ccccc12)NC(=O)NC12CC3CC(CC(C3)C1)C2 | 24.8
C#CCOc1c(Cl)cc(/C=N/O)cc1OC | -31.2
Cc1ccc(N(CC(=O)N/N=C/c2ccco2)S(=O)(=O)c2ccccc2)cc1 | -13.4
O=C(Nc1cccnc1)c1cc(F)cc(F)c1 | -20
Cc1[nH]c2ccccc2c1C1=NNC(=Nc2ccc(F)cc2)SC1 | 21.3
O=C(CCC(=O)c1cccs1)OCC(=O)N1CCN(S(=O)(=O)c2ccccc2)CC1 | -3.05
CCOC(=O)CCC(NC(=O)c1ccc(NCN2C(=O)CCC2=O)cc1)C(=O)OCC (configuration not stated) | -16.3
Cc1ccc(S(=O)(=O)NCc2ccc(C(=O)N3CCN(c4ccccn4)CC3)cc2)cc1 | -3.97
COCCNCCOc1ccccc1-c1ccccc1 | -20.5
O=C(NCc1ccco1)c1cccc(Nc2nc3ccc(Br)cc3[nH]2)c1 | 16.6
Cc1ccc(C)c(-c2nc3ccc(N)cc3[nH]2)c1 | 8.01
Nc1cc(N)cc(-c2nc3ccccc3[nH]2)c1 | -11.4
O=C(OCC1O[C@@H](OC(=O)c2cc(O)c(O)c(O)c2)[C@@H](OC(=O)c2cc(O)c(O)c(O)c2)[C@@H](OC(=O)c2cc(O)c(O)c(O)c2)[C@@H]1OC(=O)c1cc(O)c(O)c(O)c1)c1cc(O)c(O)c(O)c1 (some centres not stated) | 26.4
